Compounds without any hit were thinned out: in the full panel of roughly 83,000, 20% have a hit.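 Growth was measured after 48 h exposure to one concentration of compound in 96-well plates. Values under 10 count as active.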 Calls of active or inactive are those of the source.

Growth data for 35 compounds are collected here from PubChem BioAssay (NCI).

The test system of this assay is OVCAR-4 ovarian. Description: NCI-60 one-dose screen, 48 h (100 = growth as untreated, 0 = no growth, -100 = all killed). Conditions: 10 µM unless noted.
For the compound `CC1(C)CC[C@]2(C(=O)N3CCOCC3)CC[C@]3(C)C(=CC[C@@H]4[C@@]5(C)C/C(=C/c6ccncc6)C(=O)C(C)(C)[C@@H]5CC[C@]43C)[C@@H]2C1`, the growth is 14.2% (inactive). Regarding `O=C(Nc1cccnc1Nc1ccc(Cl)cc1)c1cn(Cc2ccc(F)cc2)nn1`, the growth is 89.8% (inactive). To `C=C1C(=O)O[C@H]2[C@H]1CC/C(CNC(=O)c1cc3ccccc3[nH]1)=C\CC[C@@]1(C)O[C@@H]21` belongs -7.16% (active); to `C=CCN=C(N)SCCCCCCSC(N)=NCC=C`, 109% (inactive); to `CNC(=O)c1c(NC(=O)c2ccc(C(C)(C)C)cc2)sc2c(CN(C)C)c(O)ccc12`, 67.5% (inactive).

Regarding `COc1ccc(C/C(C)=C(\c2ccc(O)cc2)c2ccc(OCCN3CCCC3)cc2)cc1`, the growth was 104% (inactive). For `S=c1ssnc1-c1cccs1`, the growth was 99.8% (inactive). For the compound `COc1cc(/C=C/c2cc(/C=C/c3ccc(O)c(OC)c3)n(C(=O)Nc3ccc(F)cc3)n2)ccc1O`, the growth was 35.5% (inactive). For `COc1cc2c3c(n(CCCCNCCCn4c5c(c6cc(OC)c(OC)cc6c4=O)C(=O)c4cc6c(cc4-5)OCO6)c(=O)c2cc1OC)-c1cc2c(cc1C3=O)OCO2` the value was 102% (inactive); for `COc1cc(-c2cc(-c3ccc(Nc4ncnc5cc(Cl)ccc45)cc3)nc(N3CCN(C)CC3)n2)cc(OC)c1OC`, 58.9% (inactive).

`COc1cc(C(=O)/C=C/c2ccc(N3CCN(C)CC3)cc2)cc(OC)c1OC`: the growth is 101% (inactive). In the case of `Cc1ccc2[nH]c(=O)c3c(c2c1)OC(N)=C(C#N)C31C(=O)c2cccc3cccc1c23` (stereo not given), the growth was 89.4% (inactive). As for `Cn1c(=O)c2c(nc(NC3=NS(=O)(=O)c4ccccc43)n2Cc2ccccc2)n(C)c1=O`, the growth is 103% (inactive). As to `COc1ccc(C/C(C)=C(/c2ccc(OCCN3CCCCCC3)cc2)c2ccc(OC(=O)NCc3ccccc3)cc2)cc1`, the growth was 76% (inactive). For `Cn1cc(-c2csc(-c3cn(C(=O)OC(C)(C)C)c4ccccc34)n2)c2ccnc(Cl)c21` the value was 9.63% (active); for `CCN(C(=O)N1CCN(c2cc3c(cc2F)c(=O)c(C(=O)O)cn3C2CC2)CC1)c1nc(-c2ccc(C)cc2)cs1`, 31.5% (inactive); for `COC(=O)c1nc(-c2ccccc2)oc1S(=O)(=O)N1CCC(C(N)=O)CC1`, 61.2% (inactive). Consider `CCCCSCC(=O)c1ccccc1`, for which the growth is 100% (inactive).

Regarding `Cc1ccc(Nc2nc(-c3ccc(F)cc3)c(C#N)c(=O)n2C)cc1`, the growth is 51% (inactive).

`COc1cccc(OC)c1Oc1c(-c2nc3ccccc3s2)c(C)nn1-c1ccccc1`: the growth is 63.4% (inactive). `Cc1ccccc1CNc1c2ccccc2nc2ccccc12`: the growth is 32.9% (inactive). As for `COc1ccc2nc3ccccc3c(NCc3ccc(F)cc3)c2c1`, the growth was 13.6% (inactive). With `O=C1NC(=O)c2c1c1c3ccccc3[nH]c1c1oc3cc(Br)ccc3c21`, the growth was 77.4% (inactive).

`COc1ccc(-c2nnc(SCC(=O)Nc3ccc(/C(C)=N\O)cc3)n2-c2ccccc2)cc1OC`: the growth was 103% (inactive). For `CC1=CCC[C@@H]2C1(C)CC[C@H](C)[C@@]2(C)CC1=CC(=O)C(SC(C)(C)C)=CC1=O` (stereo not given in full), the growth was 88.5% (inactive). `CCn1cc(CNc2ccc(C(=O)Nc3cc4cc(OC)c(OC)cc4c(C)n3)cc2)c(C)n1`: the growth was 25% (inactive). Turning to `CCCCN1C(=O)/C(=c2\sc3n(c2=O)NC2C(N=3)N(CC)C(=O)N2CC)c2ccccc21` (stereo not given), the growth is 50.8% (inactive).

With `NC(=O)c1c(NC(=O)c2ccc(Cl)cc2)sc2c1CCC(=O)C2`, the growth is 9.18% (active). Consider `CC1(C)CC[C@]2(C(=O)O)CC[C@]3(C)C(=CC[C@@H]4[C@@]5(C)C[C@@H](Cc6cn([C@@H]7O[C@H](CO)[C@@H](O)[C@H](O)[C@H]7O)nn6)[C@H](O)C(C)(C)[C@@H]5CC[C@]43C)[C@@H]2C1`, for which the growth is 96.6% (inactive). Turning to `CCNCc1ccc(O)c2ncccc12`, the growth was 17.8% (inactive). In the case of `CC(C)c1ccc(C(=O)Nc2sc3cc(O)ccc3c2C#N)cc1`, the growth is 58% (inactive).

On to `CCOC(=O)c1c(NC(=O)CSc2n[nH]c3nc4ccccc4n23)sc(CC)c1C`, for which the growth was 98.1% (inactive). For `COc1cccc(/C=C/C(=O)c2cc3c(N)c(C(=O)Nc4cccc(Cl)c4C)sc3nc2C)c1` the value was 38.1% (inactive); for `Cc1nn(-c2ccccc2)c(N2CCCCC2)c1/C=N/NC(=O)Cn1c(=O)sc2ccccc21`, 79.3% (inactive). Consider `COC(=O)Cc1nc(C#N)c(N(C)C)o1`, for which the growth was 107% (inactive).
